A selection: hits, their analogues and other compounds. The true share with any hit is near 12%.
JMJD2A Tudor inh – qHTS Assay for Inhibitors of JMJD2A-Tudor Domain; Lysine-specific demethylase 4A (Homo sapiens), O75164; AlphaScreen JMJD2A-Tudor / H3K4me3 peptide binding; Potency, µM (doses to about 114 µM), usual class: inhibitors; 390,000 tested, 4.4% active; further: nearly all actives have a fitted effect of over 50% in size
G9a inh – qHTS Assay for Inhibitors of Histone Lysine Methyltransferase G9a; G9a H3K9 monomethylation, AlphaScreen, 2 h; 350,000 tested, 8.8% active; Potency, µM (doses to about 102 µM), most hits filed as inhibitors; further: nearly all actives have a fitted effect of over 75% in size
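Chemiluminescent proximity detection of H3K9 monomethylation, read after 10 min bead incubation in the dark. Reaction: 20 nM G9a, 500 nM biotin-H3K9 peptide, 20 uM SAM cofactor, 2 h, room temperature, following 15 min enzyme-compound preincubation.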
HP1b binding inh – HTS for Inhibitors of HP1-beta Chromodomain Interactions with Methylated Histone Tails. Potency, µM (titrated, usually from 114 µM), most hits filed as inhibitors. 390,000 tested, 0.56% active. AlphaScreen HP1-beta / biotin-H3K9me3 peptide binding; further: nearly all actives have a fitted effect of over 70% in size
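HP1-beta protein (50 nM final) preincubated 30 min at room temperature with biotinylated H3(1-18)K9me3 peptide (50 nM) in PBS pH 7.4, 0.01% Tween-20, then compound added for 30 min. AlphaScreen streptavidin donor/nickel chelate acceptor beads (10 ug/mL final), 30 min dark, luminescence read.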
BAZ2B block – qHTS Assay for Inhibitors of BAZ2B | Bromodomain adjacent to zinc finger domain protein 2B (Homo sapiens), Q9UIF8 | AlphaScreen BAZ2B-H3K14Ac peptide displacement | 360,000 tested, 4.4% active | Potency, µM (series often up to 114 µM), usual class: inhibitors; further: nearly all actives have a fitted effect of over 60% in size
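Compounds, titrated to a top concentration of 110 uM, were incubated 30 min at room temperature with preformed BAZ2B/acetyl-K14 H3 peptide complex (50 nM each). Proximity signal was measured by AlphaScreen after 20 min with beads.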
PLK1 PBD inh – qHTS for Inhibitors of PLK1-PDB (polo-like kinase 1 - polo-box domain): Primary Screen | Serine/threonine-protein kinase PLK1 (Homo sapiens), P53350 | Plk1 PBD binding of FITC phosphopeptide, fluorescence polarization | Potency, µM, hits mostly inhibitors | 360,000 tested, 2.8% active; further: series mostly up to about 57 µM; nearly all actives have a fitted effect of over 65% in size
Sfp inh – qHTS Assay for Inhibitors of Bacillus subtilis Sfp phosphopantetheinyl transferase (PPTase). 4'-phosphopantetheinyl transferase ffp (Bacillus subtilis), Q9F4F7. Biochemical Sfp PPTase activity, qHTS. Potency, µM, usual class: inhibitors. 310,000 tested, 3.5% active. AID 1490, 2009;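 further: the enzyme is Sfp with the accession as filed and its product quenches rhodamine fluorescence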
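Sfp 15 nM + cpd, 15 min RT; start w/ rhodamine-CoA 5 uM, BHQ-2-YbbR 12.5 uM (final); 50 mM Hepes pH 7.6, 10 mM MgCl2, 0.01% NP-40, 0.01% BSA; read 525/598 nm at 0 and 30 min.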
Hits are given with their value; ! = repeats disagree; [ ] = another dose, or the depositor's remark. The call rests on the fitted dose curve; in most records, active means well fitted curve in the direction sought with a large enough effect; inconclusive means small, poorly fitted or top-dose-only effect, or another doubt; inactive means no such curve, though single readings can be large; an effect the other way counts as inactive or inconclusive.

Screening COc1ccc(NC2CCCN(C(=O)CCc3cn[nH]c3)C2)cc1 (stereo not given) returned JMJD2A Tudor inh inactive, G9a inh inactive, HP1b binding inh inactive, BAZ2B block inactive, PLK1 PBD inh inactive and Sfp inh inactive.
Screening Cc1cccc2sc(N(CCN(C)C)C(=O)c3cc(Cl)sc3Cl)nc12 returned JMJD2A Tudor inh inconclusive, G9a inh 45µM, HP1b binding inh inactive, BAZ2B block inconclusive, PLK1 PBD inh inactive and Sfp inh inactive.
`COCCNC(=O)CSc1nc2cc3c(cc2c(=O)n1CCCC(=O)NCc1ccc2c(c1)OCO2)OCO3` gave JMJD2A Tudor inh inactive, G9a inh inactive, HP1b binding inh inactive and BAZ2B block inactive.
O=C(N/N=C/c1ccc2ncccc2c1)c1ccco1 was read as JMJD2A Tudor inh 79µM, G9a inh 14µM, HP1b binding inh inactive, BAZ2B block inactive, PLK1 PBD inh inactive and Sfp inh inactive.
Screening CCOc1ccc2nc(NC(=O)Cn3c(C)csc3=O)sc2c1 returned JMJD2A Tudor inh inactive, G9a inh 40µM, HP1b binding inh inactive, BAZ2B block inactive and PLK1 PBD inh inactive.
For Cc1ccc(C)c(N=Nc2ccc(O)c3ncccc23)c1 the results were JMJD2A Tudor inh 8.9µM, G9a inh 11µM, HP1b binding inh inconclusive, BAZ2B block 20µM, PLK1 PBD inh inactive and Sfp inh inactive.
For Cc1nc(NC(=O)/C=C/c2ccc(C(C)(C)C)cc2)sc1C(=O)N(C)C the results were JMJD2A Tudor inh inactive, G9a inh inactive, HP1b binding inh inactive, BAZ2B block inactive, PLK1 PBD inh inactive and Sfp inh inactive.
Screening O=C(NP(=O)(N1CCCC1)N1CCCC1)C1=C(N2CCOCC2)/C(=C/c2cccc([N+](=O)[O-])c2)CC1 returned JMJD2A Tudor inh inactive, G9a inh 45µM, HP1b binding inh inactive, BAZ2B block 45µM, PLK1 PBD inh inactive and Sfp inh inactive.
`CCOc1ccc(OCC(=O)Nc2ccccc2N2CCCC2)cc1` gave JMJD2A Tudor inh inconclusive, G9a inh 50µM, HP1b binding inh inactive, BAZ2B block inconclusive and PLK1 PBD inh inactive.
For COc1ccc(CNc2ccc(N3CCOCC3)cc2)cc1 the results were JMJD2A Tudor inh inconclusive, HP1b binding inh inactive, BAZ2B block inactive, PLK1 PBD inh inactive and Sfp inh inactive.
Screening c1ccc(Cn2c(CN3CCCC3)nc3ccccc32)cc1 returned JMJD2A Tudor inh inactive, G9a inh inactive, HP1b binding inh inactive, BAZ2B block inactive, PLK1 PBD inh inactive and Sfp inh inactive.
`COc1cccc(CNC(=O)CCC2CCCN(C(=O)c3cccnc3SC)C2)c1` (stereo not given) gave JMJD2A Tudor inh 39.8µM, G9a inh inactive, HP1b binding inh inactive, BAZ2B block inactive, PLK1 PBD inh inactive and Sfp inh inactive.
Screening O=C(NCCc1ccc2c(c1)OCCO2)c1cc(S(=O)(=O)N2CCCC2)ccc1Cl returned JMJD2A Tudor inh inactive, G9a inh 40µM, HP1b binding inh inactive, BAZ2B block inactive and PLK1 PBD inh inactive.
Screening COc1cc2c(cc1NC(=O)c1cncc(Br)c1)oc1ccccc12 returned JMJD2A Tudor inh inactive[11.4 µM], G9a inh inactive[12.7 µM], HP1b binding inh inactive, BAZ2B block inactive, PLK1 PBD inh 27µM and Sfp inh inactive.
For COc1ccc(CN2CCN(Cc3cccc(F)c3)CC2)cc1OC the results were JMJD2A Tudor inh 3.2µM, G9a inh inactive[2.33 µM], HP1b binding inh inconclusive, BAZ2B block 22µM, PLK1 PBD inh inactive and Sfp inh inconclusive.
Screening Cc1ccsc1/C=N/N1CCN(C2c3ccccc3-c3ccccc32)CC1 returned JMJD2A Tudor inh inconclusive, G9a inh inactive[0.501 µM], HP1b binding inh inactive, BAZ2B block inconclusive, PLK1 PBD inh inactive and Sfp inh inactive.
`Cc1cc(=O)[nH]c(N/N=C/c2c[nH]c3ccccc23)n1` gave JMJD2A Tudor inh inactive, G9a inh inconclusive, HP1b binding inh inactive, BAZ2B block inactive, PLK1 PBD inh inactive and Sfp inh 28.2µM.
For COc1ccc(C2Nc3ccccc3C(=O)N2CCO)cc1COc1ccc(NC(C)=O)cc1 (stereo not given) the results were JMJD2A Tudor inh 79µM.
`CCOC(=O)N(Cc1ccccc1)Cc1ccc(C(=O)N[C@@H](Cc2ccccc2)C(=O)O)cc1` gave JMJD2A Tudor inh inactive, HP1b binding inh inactive and PLK1 PBD inh inactive.
For COC(=O)c1ccc(CN2CCCC(CCC(=O)NCc3ccc(C)o3)C2)cc1 (stereo not given) the results were JMJD2A Tudor inh inconclusive, G9a inh inactive, HP1b binding inh inactive, BAZ2B block inactive, PLK1 PBD inh 23.8µM and Sfp inh inactive.
Screening COc1ccccc1N1CCN(CC(=O)c2ccc(F)cc2)CC1 returned JMJD2A Tudor inh 14µM, HP1b binding inh inconclusive, BAZ2B block 56µM, PLK1 PBD inh inactive and Sfp inh 40µM.
Screening COc1cccc(/C=C2/CN(C)CC3=C2OC(N)=C(C#N)C3c2cccc(OC)c2)c1 (stereo not given) returned JMJD2A Tudor inh inconclusive, G9a inh inconclusive, HP1b binding inh inconclusive, BAZ2B block inconclusive, PLK1 PBD inh inactive and Sfp inh inactive.
For COc1ccc(/C(C)=N/NC(=O)c2cc(C)[nH]n2)c(OC)c1 the results were JMJD2A Tudor inh inactive, G9a inh inactive, HP1b binding inh inactive, BAZ2B block inactive, PLK1 PBD inh inactive and Sfp inh inactive.
For CCS(=O)(=O)c1ccc2oc(Nc3ccc(C(C)C)cc3)nc2c1 the results were JMJD2A Tudor inh inconclusive, G9a inh 1.8µM, HP1b binding inh 16µM, BAZ2B block inactive, PLK1 PBD inh 2.7µM and Sfp inh 18µM.
`C#CCOCCOCCOCCNc1nc(N2CCN(C(=O)[C@H](CCCCN)n3cc(CC(C)O)nn3)CC2)nc(N2CCN(C(=O)[C@H](CCCCN)n3cc(CC(C)O)nn3)CC2)n1` (stereo not given in full) gave JMJD2A Tudor inh inactive, G9a inh inactive[2.33 µM], HP1b binding inh inactive, BAZ2B block inactive and PLK1 PBD inh inactive.
CCOc1cccc(C(=O)NC(=S)NCc2cccnc2)c1 was read as JMJD2A Tudor inh inactive, G9a inh inactive, HP1b binding inh inactive, BAZ2B block inactive, PLK1 PBD inh inactive and Sfp inh inactive.
`COC(=O)c1cc2oc3ccccc3c2n1Cc1ccccn1` gave JMJD2A Tudor inh inactive, G9a inh inactive, HP1b binding inh inactive, BAZ2B block inactive, PLK1 PBD inh inactive and Sfp inh 40µM.
